Out of some 69,000 compounds screened, about 8,600 (12%) showed an effect of 50% or more. This is one part of a sample in which strong results are shown more often than they occur.
Tested on: Plasmodium berghei
Assay: Screen against P. berghei liver stage (PbLuc), transformed with Luciferase, at 10uM
Assay type: functional, HepG2
Settings: tested at 10 uM

Row | SMILES | INHIBITION [%]
1 | Cn1ccnc1CN1C[C@@H]2[C@@H](C1)OCC(=O)N2CC1CCCC1 | 39.8
2 | O=C(CCC(=O)Nc1nnc(C(F)(F)F)s1)NCC1CCCO1 (configuration not stated) | 0.207
3 | O=C(c1cccnc1)N1C[C@H]2CC[C@@H](C1)N(Cc1cc(F)ccc1F)C2 | 19.2
4 | CCN(C)S(=O)(=O)N(Cc1cscn1)c1ccccc1 | 66.4
5 | CSc1nnc(C2CCN(C(=O)N3CCCC3)CC2)n1C(C)C | 20.09
6 | N#Cc1ccc(CNC2CCN(CCc3ccncc3)CC2)cc1 | 51.1
7 | O=C(NC[C@H]1OC[C@@H](NC2CCOCC2)[C@@H]1O)Nc1ccccc1 | 51
8 | CCC(OC)C(=O)NCC1CCN(c2cnn(C)c(=O)c2)CC1 (configuration not stated) | -0.275
9 | Cc1cccc(CN2C[C@@H]3OCCN(S(=O)(=O)N(C)C)[C@@H]3C2)c1 | -7.94
10 | CC(Cc1ccc(C(F)(F)F)cc1)C(=O)N1CCCS1(=O)=O (configuration not stated) | -33.4
11 | O=C(c1cccc(F)c1)N1CCCN(Cc2cscn2)CC1 | -75.2
12 | Cc1cccc(N2CCC3(CCN(Cc4ccccn4)CC3)CC2)n1 | 15.3
13 | O=S(=O)(NCc1ccccc1)Nc1cccc(Cn2cncn2)c1 | 47.2
14 | CC(=O)N[C@H]1CCO[C@@H](c2cccc(NC(=O)Cc3ccccc3)c2)C1 | 13.205
15 | O=C(NCc1ccc2c(c1)OCO2)c1ccc(N2CCCCCC2)nc1 | -4.99
16 | O=C(NCc1nncn1C1CC1)c1cccnc1Oc1ccccc1 | 25.6
17 | COCc1noc(-c2cc(Cl)c3c(c2)OCCCO3)n1 | 19.8
18 | Cc1cccc(Nc2ccc(C3CCN(Cc4ncc[nH]4)CC3)nc2)n1 | 36
19 | Cc1nc(C2CCN(S(C)(=O)=O)CC2)nc(N2CCCC2)c1C | 11.25
20 | CCN1CCOCC12CCN(C(=O)Cc1ccccc1)CC2 | 28.7
21 | Cc1cc2ncn(C(=O)N3CCCCC3)c2cc1C | -16
22 | Cc1nccc(CN2CC[C@@]3(CCCN3Cc3ccccc3)[C@@H](O)C2)n1 | 39.7

Row | SMILES | INHIBITION [%]
23 | CC(C)(CO)Nc1cc(-c2cn[nH]c2)ncn1 | 56
24 | CC(Cn1cccn1)NC(=O)c1cccs1 (configuration not stated) | -40.2
25 | CN1CC(=O)N(C2CCC2)Cc2c(NC3CCNCC3)ncnc21 | 20.9
26 | CCc1nc(C2CCCN2C(=O)CCCn2cncn2)no1 (configuration not stated) | -59.4
27 | CC1CCCN(Cc2ccnc(-c3cccnc3)n2)C1 (configuration not stated) | -6.92
28 | CCOC(=O)N1CCN(c2nc(C)ncc2CC)CC1 | 47.1
29 | Cc1nnc(SCc2cccc(F)c2)n1CC(N)=O | 20.9
30 | CCCS(=O)(=O)N1C[C@@H](OCc2ccncc2)[C@H]2OCCC[C@H]21 | -7.2
31 | Fc1cccc2[nH]c(CN3CCn4c(nnc4C4CC4)C3)nc12 | -33.5
32 | Cc1cc(NCC2CCS(=O)(=O)C2)n2nc(C)cc2n1 (configuration not stated) | 47
33 | c1cnc(N2CCO[C@H]3[C@H](OCc4cccnc4)CC[C@@H]32)nc1 | 21.5
34 | COCCN(Cc1ccc(C)cc1)Cc1c[nH]cn1 | 63.8
35 | Cc1ccn2c(F)c(C(=O)N3CCC4(CCCN(C)C4=O)C3)nc2c1 (configuration not stated) | 3.69
36 | CC(NC(=O)CNCCn1cccn1)c1ccc2c(c1)OCCO2 (configuration not stated) | 24.8
37 | O=C(CCc1ccco1)NS(=O)(=O)Cc1ccon1 | 64
38 | CN(C)C1CCN(C(=O)Cc2csc(-c3ncccn3)n2)CC1 | -31.3
39 | Cc1sc(-c2ccco2)nc1C(=O)N1CCCC1Cn1cccn1 (configuration not stated) | 34.7
40 | CCN(Cc1cnn(C)c1)C(=O)c1ccc(C)c(N2CCNC2=O)c1 | 28.2
41 | Cc1nccc(N[C@H]2CN(C(=O)CN3CCOCC3)C[C@@H]2C(C)C)n1 | 43.6
42 | CCN1C(=O)CCC12CCN(S(=O)(=O)c1ccccc1)CC2 | -2.35
43 | NS(=O)(=O)c1cc(C(=O)N2CCCCC2)cs1 | 30.7
44 | CN(C)c1cnnc(N2CCN(C(=O)CCC3CCCCC3)CC2)c1 | 76.7

Row | SMILES | INHIBITION [%]
45 | CCCC(=O)Nc1cc(C(=O)NC(C)Cc2ccncc2)ccc1C (configuration not stated) | 57.5
46 | CCc1cc(NC(=O)c2cccc(OCC(F)(F)F)n2)[nH]n1 | -20.8
47 | COc1ccccc1-c1ccc(NCc2cn3c(n2)SCC3)nn1 | 9
48 | CCS(=O)(=O)N(C)C1CCN(C(=O)c2cccc(Cl)c2)CC1 | 61.8
49 | O=C(Cn1cccnc1=O)NC(Cc1ccsc1)c1cccnc1 (configuration not stated) | 14.7
50 | CN(C)C(=O)N1CCN(C(=O)c2ccn3cncc3c2)CC1 | 15.1
51 | Cc1ccc(C2CN(CCCC#N)CCO2)c(C)c1 (configuration not stated) | -3.47
52 | O=C(c1ccco1)N1CCC(n2nc(-c3ccco3)ccc2=O)CC1 | -8.12
53 | COC(=O)c1cccc(C(=O)N2CCN(c3ccc(Cl)cc3)CC2)n1 | -18.3
54 | COc1ccc(CN(Cc2cncn2C)CC2CCCO2)cc1 (configuration not stated) | 35.2
55 | Cc1ccc(N2C[C@@H]3CN(C(=O)c4ccccc4)CCO[C@@H]3C2)nn1 | 51.2
56 | CCn1cnc(NC(=O)N2CCC(c3ccc(F)cc3)C2)n1 (configuration not stated) | 31.6
57 | CCOc1cccc(C(=O)NCCC(=O)Nc2ccncc2)c1 | 46.6
58 | Cc1cnn(CC2CCCN2CCCS(C)(=O)=O)c1 (configuration not stated) | 13.3
59 | COCCC(=O)N1CCC2(CN(Cc3ccc(OC)c(F)c3)C2)C1 | -44.8
60 | O=C(Cc1ccccc1F)NCC1CCN(CCN2CCOCC2)C1 (configuration not stated) | 64.7
61 | CCC1CN(CC(=O)NCCN(CC)CC)c2ccccc2S1 (configuration not stated) | 19.4
62 | O[C@@H]1CN(CC2CC2)CC[C@H]1N1CCN(c2ccccc2F)CC1 | 53.6
63 | COCC(=O)NCc1cc(=O)n2c(n1)CN(C)CCC2 | 59.3
64 | Cc1nonc1OCCNC(=O)COc1ccc(Cl)cc1Cl | 7.38
65 | CC(C)N1CC(C(=O)NCc2ccc(S(=O)(=O)N(C)C)cc2)CC1=O (configuration not stated) | 6
66 | O=C(NCC(=O)N1CCCC1Cc1cccc(F)c1)C1CCCC1 (configuration not stated) | 7.19

Row | SMILES | INHIBITION [%]
67 | Cc1nc2ccccn2c1CN1C[C@@H](CN(C)C)[C@@H](CO)C1 | 45.3
68 | COC[C@@]12CC[C@@H](N3CCOCC3)C[C@H]1CCN(c1cnccn1)C2 | -15.1
69 | O=C([C@H]1CCS(=O)(=O)[C@@H]2CN(CCc3ccccc3)C[C@H]12)N1CCCC1 | 39.3
70 | Fc1cccc(N2CCOC3(CCCN(c4cnccn4)C3)C2)c1 (configuration not stated) | 41
71 | Cc1ccc(CN2CC[C@@H](NC(=O)c3cccnc3)[C@H](O)C2)s1 | -10.9
72 | COCCN1CCC2(COCc3cnc(-c4ccccc4)nc32)C1 (configuration not stated) | 6.79
73 | CCn1ccnc1CN1CCN(Cc2ccc(C)o2)[C@@H]2CS(=O)(=O)C[C@@H]21 | 16.7
74 | COCC1CCN(C(C(=O)O)c2c(F)cccc2OC(C)C)CC1 (configuration not stated) | 35.1
75 | Cc1noc(C)c1C(=O)N1Cc2ncn(C)c2C(COCC2CC2)C1 (configuration not stated) | 58.4
76 | C=Cn1ncc(CN2C[C@@H]3C[C@@H](O)CN3C[C@@H]2Cc2ccccc2)c1C | 42.6
77 | CC(=O)Nc1nc(CN2CCCC2Cn2cccn2)cs1 (configuration not stated) | 13.7
78 | Cc1cccc(CO[C@H]2CO[C@@]3(CCN(S(=O)(=O)N(C)C)C3)C2)n1 | 55.5
79 | COCC1CN(C(C)=O)CCN(c2cc(C)ncn2)C1 (configuration not stated) | 24.4
80 | CCN(CC)C(=O)c1nc2c(s1)CCN(Cc1cccc(OC)c1)CC2 | 66.8
81 | CCC(=O)Nc1ccc(C(C)NC(=O)COC)cc1 (configuration not stated) | -68
82 | CCNc1ncc(C(=O)NC(CC)c2ccnn2C)cn1 (configuration not stated) | 48.2
83 | O=C(NC1CC1)C1(Cc2cc(-c3ccc(F)cc3F)no2)CCOCC1 | 31.6
84 | COc1cc(NCC(c2ccccn2)N(C)C)ncn1 (configuration not stated) | 53.6
85 | Cc1oc(-c2ccsc2)nc1CC(=O)NCCCS(C)(=O)=O | 5.05
86 | Cc1nn(C)c2c(N3CCCC3)nc(C3CC3)nc12 | 34.5
87 | CC(=O)N1CC[C@H]2OCC[C@@]2(C(=O)NCCc2ccccn2)C1 | 3.81
88 | CCNC(=O)[C@@H]1C[C@H](NC(=O)c2cncnc2C)CN1Cc1ccsc1 | 22.6

Row | SMILES | INHIBITION [%]
89 | COc1ccc(CN(C)CC2(O)CCNC2)cc1 (configuration not stated) | 20.85
90 | CCn1cc(-n2cc3nc(N(C)C)[nH]cc-3c2=O)cn1 | -13
91 | CCc1cc(C(=O)N[C@H]2CN(CCS(C)(=O)=O)C[C@@H]2C2CC2)[nH]n1 | 55
92 | COc1cccnc1NC(=O)c1ccc(COCC(F)(F)F)cc1 | 62.4
93 | O=C(CCn1ccc2cc(Br)ccc21)/N=c1\[nH]nc(C2CCCO2)s1 (configuration not stated) | 35.1
94 | Cc1cc(C)cc(CN2C[C@@H]3OCCN(CC(=O)N(C)C)[C@@H]3C2)c1 | 66.6
95 | CN(C)CC1CSCCCN1C(=O)c1ccc(-n2cccc2)cc1 (configuration not stated) | 35.8
96 | CC(=O)Nc1nc(C)c(S(=O)(=O)NCCc2cccnc2)s1 | 13
97 | CCc1ncc(C(=O)N2CC[C@H]3CC[C@@H](C2)N3C)cn1 | 61.4
98 | COc1ccc(CNc2cc3[nH]c(O)nc3cc2C)cc1 | 29.1
99 | CC(C)CC(=O)N1CCCn2cnc(CNS(C)(=O)=O)c2C1 | -3.33
100 | CC(NC(=O)NCCN1CCCC1)c1nncn1C (configuration not stated) | 56.4
101 | NC(=O)NC(CC(=O)N1CCc2sccc2C1)c1ccccc1F (configuration not stated) | 3.3
102 | Cc1noc(C)c1-c1ccnc(C2CCNCC2)c1 | 67.7
103 | CCN(C)c1ncnc2c1CCN(Cc1ccc(F)cc1)CC2 | 22.5
104 | CC(C)n1cc(C(=O)NCCCn2ccnc2)c2n[nH]c(=O)c-2c1 | -7.57
105 | O=C(NCCc1c[nH]cn1)c1n[nH]c2c1CCC2 | -11.1
106 | CC(C)C(=O)N1CC[C@H]2N(C)CC[C@@]2(C(=O)Nc2cccnc2)CC1 | -22.2
107 | CC(=O)N1CCC(N2CCOC(CC3CCCCC3)C2)CC1 (configuration not stated) | 35.2
